An excerpt weighted towards active compounds, which were near 6% of everything screened.
D1 antagonist – human D1 dopamine receptor antagonism; P21728; HEK293 TREx D1 cells, calcium flux, dopamine EC80; hits give low values; activity change, negative = inhibition, % at 10 µM; actives 3.2% (n = 360,000); AID 504652; in the data active = activity change below about -30%; also: % is scaled to controls: 0 for no effect and ±100 for the full control effect
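Tetracycline-induced HEK293 Trex D1 cells, force-coupled to calcium, dye-loaded; compounds added and read 180 s, then EC80 dopamine added and calcium flux tracked kinetically another 180 s.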
D3 ag – D3 dopamine receptor (human) agonism. max activation, %. D3R DiscoveRx beta-arrestin cells, luminescence, 90 min. actives 0.58% (n = 410,000). P35462; in the data active = max activation above about 30%; also: 0% is about no effect
Target sequence (P35462 whole entry, looked up): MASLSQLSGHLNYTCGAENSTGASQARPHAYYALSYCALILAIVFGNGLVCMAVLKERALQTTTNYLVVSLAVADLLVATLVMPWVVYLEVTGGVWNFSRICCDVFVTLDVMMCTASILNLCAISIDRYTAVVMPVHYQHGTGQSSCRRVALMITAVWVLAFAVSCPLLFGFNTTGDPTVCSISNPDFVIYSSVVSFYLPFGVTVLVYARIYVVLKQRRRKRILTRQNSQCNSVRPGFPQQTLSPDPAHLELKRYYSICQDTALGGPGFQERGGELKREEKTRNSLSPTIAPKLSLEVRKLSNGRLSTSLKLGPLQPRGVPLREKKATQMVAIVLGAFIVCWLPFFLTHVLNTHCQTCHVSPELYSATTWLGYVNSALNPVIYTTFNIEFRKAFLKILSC
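Agonist-mode cell screen: cells plated at 1500/well and incubated overnight at 37 °C, then exposed to library compounds for 90 min at 37 °C. Detection reagent was added for 30–60 min at room temperature, and luminescence was read.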
D1 potentiator – human D1 dopamine receptor positive modulation. P21728. HEK293 TREx D1 cells, calcium flux, dopamine EC20 potentiation. potentiation, % at 10 µM. actives 0.036% (n = 360,000). AID 504651; in the data active = potentiation above about 30%; also: 0% is about no effect
D3 antag – antagonists of human D3 dopamine receptor; P35462; D3R cells, DiscoveRx beta-arrestin luminescence, antagonist mode; hits give low values; max response, negative = inhibition, %; actives 2.5% (n = 360,000); AID 652054; in the data active = max response below about -50%; also: % is scaled to controls: 0 for no effect and ±100 for the full control effect
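Cells expressing the human receptor were seeded at 1500 cells/well, incubated overnight at 37 degrees C in 5% CO2, then exposed to library compounds with dopamine controls for 90 minutes at 37 degrees C before luminescent detection.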
D1 ag – human D1 receptor agonism | actives 1% (n = 360,000) | activation, % at 2 µM | HEK293 T-REx D1 cells, calcium flux, agonist mode | AID 504660 | P21728; in the data active = activation above about 30%; also: 0% is about no effect
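Tetracycline-induced HEK293 TREx D1 cells, force-coupled to calcium signalling, were dye-loaded with a no-wash calcium kit. Compound was pin-added after a 10 s baseline. Fluorescence was read kinetically at 1 cycle/s for 180 s, with calcium rises flagged as agonism.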
* marks the source's active call; other numbers are inactive results; ? = inconclusive; / = no result shown; ! = a repeat was not active.

SMILES | D1 antagonist | D3 ag | D1 potentiator | D3 antag | D1 ag
COc1ccc(Nc2nn3c(=O)c4cc5c(cc4nc3s2)OCO5)c(OC)c1 | -18.9 | -7.4 | 0.2 | / | 0.9
CC(C)(C)OC(=O)N1CCC(c2c(C(=O)N3CCN(c4ccccn4)CC3)cnn2-c2cccc(F)c2)CC1 | 1.3 | -3.2 | -1.2 | / | -0.3
COc1cc(C(=O)Nc2sc3c(c2C(N)=O)CCC(C)C3)cc(OC)c1OC (stereo not drawn) | 7.4 | 0.3 | -0.4 | / | -0.7
Cc1c(CN2CCN(CC(C)(C)C)C(CCO)C2)[nH]c2ccccc12 (stereo not drawn) | 21.0 | 2.8 | -2.4 | 0.0 | 3.2
CCN(C(=O)COC(=O)c1ccccc1NCCO)c1cccc2ccccc12 | -42.6* | -7.1 | -3.2 | -12.4 | 1.6
COc1ccc(/C=C/c2nc(C#N)c(N3CCN(c4ccccc4)CC3)o2)cc1OC | -9.9 | -1.0 | 4.0 | / | -0.1
Cc1ccc(OCCSc2nc3ccccc3n2CC(=O)N2CCCCC2)c(C)c1 | -43.6* | 3.4 | -3.4 | / | 8.3
Cc1ccc([C@H]2C(C(=O)O)=CC[C@@H](c3ccc(Cl)cc3)N2S(=O)(=O)c2ccc(C)cc2)cc1 | / | -7.7 | / | -51.3* | /
C/C(=N/NC(=O)c1ccncc1)c1cc2ccc(O)cc2oc1=O | -7.0 | 14.5 | -2.3 | 17.6 | 40.6*
O=C(N/N=C/c1cc(Cl)cc([N+](=O)[O-])c1O)c1cc(-c2ccccn2)nc2ccccc12 | -12.7 | -20.3 | -5.4 | -61.5* | 1.4
CCCCCCCCCC(=O)N[C@H](CN1CCOCC1)[C@H](O)c1ccccc1 | / | -8.7 | / | -22.4 | /
Cc1ccc(CNS(=O)(=O)c2ccc(-c3cnc(C4CC4)o3)cc2)cc1 | -27.3 | 7.9 | -5.2 | 2.5 | 9.2
CC(C)NC(=O)CSc1cn(CC(=O)N2CCCCCC2)c2ccccc12 | -2.6 | -6.4 | -2.5 | / | -1.0
Cn1c(=O)c2nc3ccc(NC(=O)C(F)(F)F)cc3nc2n(C)c1=O | 3.3 | 1.8 | 2.9 | / | 11.3
Cc1cc(N2CCN(C)CC2)nc2ccc(NC(=S)N3CCN(c4cccc(Cl)c4)CC3)cc12 | 3.1 | -16.5 | -4.0 | -10.3 | 0.4
COP(=O)(OC)c1nc(-c2ccc([N+](=O)[O-])cc2)oc1N1CCCCC1 | -3.1 | 0.6 | -6.1 | 13.8 | 49.2*
CCOC(=O)CCCNC(=O)c1cncc(Br)c1 | -18.6 | 31.2* | -3.4 | -5.5 | 1.6
c1ccc(-c2n[nH]c(-c3ccccc3)c2-c2nc3ccccc3[nH]2)cc1 | 19.5 | -5.1 | -9.8 | -56.4* | 5.9
O=C1C=CC(=O)N1Cc1ccncc1 | / | 9.1 | / | -7.6 | /
CCCc1nc2ccccc2n1CC(O)COc1ccc(NC(C)=O)cc1 (stereo not drawn) | -33.5* | 4.9 | -3.9 | 18.9 | 2.7
COc1ccc(NC(=O)CN(C)S(=O)(=O)c2ccc3c(c2)c(=O)n(C)c(=O)n3C)cc1 | 45.4 | 5.7 | -1.8 | 7.8 | 1.8
COc1ccc(C(=O)N/N=C(\C)c2cccc(NC(=O)c3ccc(F)cc3)c2)c(OC)c1 | -36.8* | -5.7 | -4.8 | 18.8 | 4.8
O=C(O)c1cccc(-c2ccc(/C=c3/sc4nc5ccccc5n4c3=O)o2)c1 | -17.5 | 0.9 | -10.4 | 12.7 | 39.4*
CCOC(=O)C1=C(C)Nc2ncnn2C1c1cccs1 (stereo not drawn) | -8.7 | -2.7 | -13.2 | -0.8 | -0.4
CCCCCCSc1ccc(-c2nc3cnccn3c2NCCCC)cc1 | / | 63.5* | / | 158.5 | /
SMILES | D1 antagonist | D3 ag | D1 potentiator | D3 antag | D1 ag
Cc1ccc(C(=O)N2CCC(C(=O)NC3CCCCCC3)CC2)cc1 | -1.5 | 2.7 | 2.6 | -3.3 | 4.1
COc1c(Cl)cc(C(=O)N(Cc2ccc(C)o2)C2CCS(=O)(=O)C2)cc1Cl (stereo not drawn) | -15.9 | -21.4 | -1.2 | / | 0.9
Cc1nc(-c2ccccc2O)n(S(=O)(=O)N(C)C)n1 | 3.4 | 30.6* | -2.1 | 13.1 | -0.1
COc1ccc(N(C(=O)Cc2cccs2)C(C(=O)NC2CCCC2)c2ccncc2)cc1 (stereo not drawn) | 0.8 | 1.8 | -4.8 | 11.3 | 1.2
CCC(C)NC(=O)CSc1nc2cc3c(cc2c(=O)n1CCCC(=O)NCc1ccc2c(c1)OCO2)OCO3 (stereo not drawn) | -10.8 | 1.6 | -4.3 | / | 0.7
CCN1C(=O)/C(=C/c2cnn(C)c2C)SC1=S | -31.6* | / | 3.6 | / | 2.5
O=[N+]([O-])c1cc(S(=O)(=O)C(F)(F)F)ccc1Sc1nc2ccccc2s1 | 18.4 | -14.3 | -4.6 | -94.9* | 0.0
O=S(=O)(Nc1cccc2cccnc12)c1ccccc1 | 4.3 | -22.6 | -7.4 | -70.6* | 1.8
Cc1cccnc1C(NC(=O)C1CCN(CCCOc2ccc(F)cc2)CC1)c1ccccc1 (stereo not drawn) | / | -25.5 | / | -83.9* | /
CS(=O)(=O)C1=NSC2=NC(=O)/C(=C\c3ccc(OC(=O)c4ccco4)cc3)C(=N)N21 | -30.5* | / | -8.0 | / | 0.3
CCCCCC(=O)Nc1ccc(N2CCN(CC)CC2)c(Cl)c1 | -52.1* | -30.6 | -12.2 | ? | 2.6
COc1ccccc1NC(=O)N1CC=C(c2c[nH]c3ccccc23)CC1 | -5.7 | -15.8 | -4.8 | / | 1.3
COc1ccccc1C1CCN(Cc2ccc3ccccc3c2)CC1 | 12.6 | -33.7 | 0.7 | -61.7* | 3.8
CC1OC(OC2C(OC3C(O[C@H]4CC[C@]5(C)C6C=C[C@]78OC[C@@]9(CC[C@@H](C)[C@H](C)C97)[C@H](O)C[C@@]8(C)[C@]6(C)CC[C@H]5C4(C)C)OC(C)C(O)C3O)OC(CO)C(O)C2O)C(O)C(O)C1O (stereo partly drawn) | 34.6 | / | 16.4 | / | 393.9*
CCOC(=O)CSc1nc2c(cnn2-c2ccc(F)cc2)c(=O)[nH]1 | 6.5 | 10.8 | 5.4 | 0.0 | 2.6
CC(C)NC(=O)CNc1ccc(C(F)(F)F)cc1[N+](=O)[O-] | -30.5* | -3.9 | -14.0 | 5.8 | 2.2
COc1cccc(N(C(=O)c2ccco2)c2nc(-c3sc(NC(=O)c4ccco4)nc3C)cs2)c1 | 3.4 | 32.1* | -2.6 | 76.9 | 3.6
CC[n+]1c(/C=C/C=C/N(C(C)=O)c2ccccc2)sc2cc(OC)ccc21 | -6.5 | 3.9 | -7.0 | -24.2 | 56.3*
COc1ccccc1Nc1nc(-c2sc(NC(=O)c3ccco3)nc2C)cs1 | -7.3 | 0.1 | 2.6 | -5.8 | 2.5
COc1cc2c(cc1O)C(Cc1ccc(O)cc1)[N+](C)([O-])CC2 (stereo not drawn) | -38.0* | -27.9 | -6.2 | -22.2 | 1.6
CN1CCN(C(=O)CCN2C(=O)c3ccccc3C2=O)CC1 | 3.4 | 0.5 | 7.7 | -9.5 | 1.1
CC(C)CC1(C)N=C(c2ccccc2)C(=S)N1 (stereo not drawn) | -40.1* | 0.3 | -9.2 | 5.2 | 1.5
O=C1c2cccc3c(N4CCCCC4)ccc(c23)C(=O)N1c1cccc(O)c1 | 1.5 | 3.8 | 10.0 | 11.1 | 300.2*
CCOC(=O)N1CCC(NS(=O)(=O)c2cc(Br)cnc2N)CC1 | -30.0* | -2.0 | -8.3 | 14.6 | 2.1
CC(C)C(=O)Nc1cccc(-c2csc(-c3ccccc3)n2)c1 | 21.9 | 1.8 | -16.4 | 4.8 | 1.4
O=C(Nc1cccc(Cl)c1Cl)c1ccc(-c2ccccc2)cc1 | 8.7 | 11.9 | 3.9 | 21.9 | 12.4
COc1ccc(S(=O)Cc2ccc(C(=O)N3CCN(c4cccc(C)c4C)CC3)o2)cc1 (stereo not drawn) | -41.9*! | 45.0*! | 1.3 | 89.2 | 10.8
Cc1c2cnn(CC(=O)N3CCN(c4ccc(F)cc4)CC3)c(=O)c2c(C)n1Cc1ccccc1F | -7.9 | -5.1 | -3.9 | / | 11.0
